The record followed here is PubChem BioAssay.

Molecules are shown by their SMILES. Active and inactive are the calls of the source.

Experiment [1] relates to PRMT1 (protein arginine N-methyltransferase 1). The experiment in a line: PRMT1 binders on small-molecule microarrays, primary screen, biochemical, small-molecule microarray, 635 nm fluorescence (AID 1088).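 Note: binding of Prmt1 protein to compounds spotted on small-molecule microarray slides.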 To be noted: small-molecule microarray binding, higher = more signal.
The nature of experiment [2]: yeast growth modulation, basal conditions, primary screen, YJM789 clinical isolate, OD600, 24 h (AID 1089).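 Note: growth of clinical yeast isolate S. cerevisiae YJM 789 seeded 1000 cells per well; test concentration not given here.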 To be noted: S. cerevisiae YJM789 growth, higher = more signal, called active from +8 up or from −8 down.
Experiment [3] is described as follows: fission yeast growth modulation, primary screen, strain 972, OD600, 24 h, no modulator (AID 1090).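 Note: basal condition with compound alone and no growth modifier present; test concentration not given here.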 To be noted: S. pombe 972 growth, higher = more signal, called active from +8 up or from −8 down.
The nature of experiment [4]: S. cerevisiae growth modulation with rapamycin, primary screen, strain BY4716, OD600, 96 h (AID 1091). Note: test concentration not given here. Conditions: higher = more signal, called active from +8 up or from −8 down.
In experiment [5] the target is Torsin-1A-interacting protein 2 (Homo sapiens) (UniProt Q8NFQ8). The experiment in a line: LULL1 binders on small-molecule microarray, primary screen, cell lysate, human LULL1 lysate, 635/667 nm fluorescence (AID 1092).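 Note: probe is lysate of COS7 cells overexpressing human LULL1; score merges per-feature 667 nm fluorescence with signal-to-noise.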 To be noted: hLULL1 lysate binding, 635 nm fluorescence, higher = more signal.
Experiment [6] can be described thus: E. coli growth modulation, two-sided OD650, primary screen, E. coli filamentation project, strain DRC41, 24 h (AID 1093).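 Note: MC1000 strain lacking acrAB efflux and sulA so SOS filamentation is blocked; test concentration not given here.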 Conditions: OD650, 24 h, higher = more signal, called active from +8 up or from −8 down.
A short description of experiment [7]: small-molecule microarray binders of probe aLefty2, primary screen, biochemical, biotinylated probe, 635/667 nm fluorescence (AID 1094).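 Note: score merges spot fluorescence near 667 nm with spot signal-to-noise ratio.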 Conditions: higher = more signal.
For experiment [8], the system named is Noggin (protein binding on small-molecule microarray). The experiment in a line: Noggin binders on small-molecule microarray, primary screen, biochemical, 635/667 nm fluorescence (AID 1095).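 Note: score merges 667 nm feature fluorescence with signal to noise over triplicate slides.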 To be noted: 635 nm fluorescence, higher = more signal.
Experiment [9] has as its target Neurogenic locus notch homolog protein 3 (Homo sapiens) (UniProt Q9UM47). The experiment can be described thus: NOTCH3 binders on small-molecule microarray, primary screen, biochemical, 635/667 nm fluorescence (AID 1096). Conditions: NOTCH3 binding, 635 nm fluorescence, higher = more signal.
Experiment [10] in a line: small-molecule microarray binders of probe aEGFR, primary screen, biochemical, biotinylated probe, 635/667 nm fluorescence (AID 1097).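 Note: probe is a biotinylated anti-EGFR antibody binding compounds printed on slides; score combines fluorescence near 667 nm and signal to noise of each spot.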 To be noted: higher = more signal.
Experiment [11] relates to Plasmodium falciparum Sir2 (PF13_0152, Sir2A). The experiment can be described thus: pfSir2 binders on small-molecule microarrays, primary screen, biochemical, small-molecule microarray, 635 nm fluorescence (AID 1098).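 Note: score merges spot fluorescence intensity with its signal-to-noise ratio.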 Conditions: small-molecule microarray binding, fluorescence 635 nm; higher = more signal.
Experiment [12] in a line: small-molecule microarray binders of probe aDKK1, primary screen, biochemical, biotinylated probe, 635/667 nm fluorescence (AID 1099).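 Note: score merges 667nm spot fluorescence with signal to noise across triplicate slides; reference of the scale not given here.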 Conditions: higher = more signal.
Experiment [13] can be described thus: small-molecule microarray binders of probe aCHRDL2, primary screen, biochemical, biotinylated probe, 635/667 nm fluorescence (AID 1100). To be noted: higher = more signal.
Experiment [14] in a line: splicing luciferase reporter signal modulators, primary screen, spliceosome inhibition project, cell-based, HEK293, splice +/- reporter (AID 1101).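 Note: HEK293 cells carrying a splicing-competent luciferase reporter gene; test concentration not given here.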 Conditions: luminescence, 24 h, higher = more signal, called active from +8 up or from −8 down.
Experiment [15] addresses Fibroblast growth factor 10 (Homo sapiens) (UniProt O15520). The experiment can be described thus: FGF10 binders on small-molecule microarrays, primary screen, biochemical, small-molecule microarray, 635 nm fluorescence (AID 1102). To be noted: FGF10 binding, fluorescence 635 nm, higher = more signal.
Experiment [16] deals with glycogen synthase kinase-3 (GSK3A per assay name; protocol says GSK3B). The experiment can be described thus: GSK3 binders on small-molecule microarrays, primary screen, biochemical, small-molecule microarray, 635 nm fluorescence, GSK3A (AID 1103). Note: the record names both GSK3A and GSK3B. Conditions: small-molecule microarray binding, fluorescence 635 nm; higher = more signal.
In experiment [17] the target is Epidermal growth factor receptor (Homo sapiens) (UniProt P00533). The experiment can be described thus: EGFR binders on small-molecule microarrays, primary screen, biochemical, small-molecule microarray, 635 nm fluorescence (AID 1104).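 Note: score merges 667 nm emission intensity with spot signal to noise over triplicate slides.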 To be noted: EGFR binding, higher = more signal.
The target in experiment [18] is Follistatin-related protein 3 (Homo sapiens) (UniProt O95633). The experiment can be described thus: FSTL3 binders on small-molecule microarrays, primary screen, biochemical, small-molecule microarray, 635 nm fluorescence (AID 1105).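 Note: score merges emission near 667 nm and signal to noise per printed spot across three slides.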 Conditions: FSTL3 binding, higher = more signal.
Experiment [19] addresses Dickkopf-related protein 1 (Homo sapiens) (UniProt O94907). The experiment can be described thus: DKK1 binders on small-molecule microarrays, primary screen, biochemical, small-molecule microarray, 635 nm fluorescence scan (AID 1106).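 Note: score merges emission near 667 nm with signal to noise over three replicate slides.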 Conditions: DKK1 binding, higher = more signal.
In experiment [20] the test system is Inhibin beta A chain (activin A). The experiment in a line: INHBA (activin A) binders on microarrays, primary screen, biochemical, small-molecule microarray, 635 nm fluorescence scan (AID 1107).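 Note: mouse activin A protein probed at 4.33 µg/mL on printed slides; score merges bound-protein fluorescence near 667 nm with spot signal-to-noise.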 Conditions: small-molecule microarray binding, higher = more signal.

Sequence of Follistatin-related protein 3 (Homo sapiens) (O95633 whole entry, looked up): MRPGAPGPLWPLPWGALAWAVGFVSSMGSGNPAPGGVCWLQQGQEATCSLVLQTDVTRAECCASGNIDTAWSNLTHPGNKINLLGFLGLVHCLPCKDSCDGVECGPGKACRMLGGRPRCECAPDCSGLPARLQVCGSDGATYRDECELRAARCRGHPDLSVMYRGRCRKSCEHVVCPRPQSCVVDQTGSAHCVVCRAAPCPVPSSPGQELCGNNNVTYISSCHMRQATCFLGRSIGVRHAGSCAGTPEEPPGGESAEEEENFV
Sequence of Neurogenic locus notch homolog protein 3 (Homo sapiens) (Q9UM47 whole entry, looked up): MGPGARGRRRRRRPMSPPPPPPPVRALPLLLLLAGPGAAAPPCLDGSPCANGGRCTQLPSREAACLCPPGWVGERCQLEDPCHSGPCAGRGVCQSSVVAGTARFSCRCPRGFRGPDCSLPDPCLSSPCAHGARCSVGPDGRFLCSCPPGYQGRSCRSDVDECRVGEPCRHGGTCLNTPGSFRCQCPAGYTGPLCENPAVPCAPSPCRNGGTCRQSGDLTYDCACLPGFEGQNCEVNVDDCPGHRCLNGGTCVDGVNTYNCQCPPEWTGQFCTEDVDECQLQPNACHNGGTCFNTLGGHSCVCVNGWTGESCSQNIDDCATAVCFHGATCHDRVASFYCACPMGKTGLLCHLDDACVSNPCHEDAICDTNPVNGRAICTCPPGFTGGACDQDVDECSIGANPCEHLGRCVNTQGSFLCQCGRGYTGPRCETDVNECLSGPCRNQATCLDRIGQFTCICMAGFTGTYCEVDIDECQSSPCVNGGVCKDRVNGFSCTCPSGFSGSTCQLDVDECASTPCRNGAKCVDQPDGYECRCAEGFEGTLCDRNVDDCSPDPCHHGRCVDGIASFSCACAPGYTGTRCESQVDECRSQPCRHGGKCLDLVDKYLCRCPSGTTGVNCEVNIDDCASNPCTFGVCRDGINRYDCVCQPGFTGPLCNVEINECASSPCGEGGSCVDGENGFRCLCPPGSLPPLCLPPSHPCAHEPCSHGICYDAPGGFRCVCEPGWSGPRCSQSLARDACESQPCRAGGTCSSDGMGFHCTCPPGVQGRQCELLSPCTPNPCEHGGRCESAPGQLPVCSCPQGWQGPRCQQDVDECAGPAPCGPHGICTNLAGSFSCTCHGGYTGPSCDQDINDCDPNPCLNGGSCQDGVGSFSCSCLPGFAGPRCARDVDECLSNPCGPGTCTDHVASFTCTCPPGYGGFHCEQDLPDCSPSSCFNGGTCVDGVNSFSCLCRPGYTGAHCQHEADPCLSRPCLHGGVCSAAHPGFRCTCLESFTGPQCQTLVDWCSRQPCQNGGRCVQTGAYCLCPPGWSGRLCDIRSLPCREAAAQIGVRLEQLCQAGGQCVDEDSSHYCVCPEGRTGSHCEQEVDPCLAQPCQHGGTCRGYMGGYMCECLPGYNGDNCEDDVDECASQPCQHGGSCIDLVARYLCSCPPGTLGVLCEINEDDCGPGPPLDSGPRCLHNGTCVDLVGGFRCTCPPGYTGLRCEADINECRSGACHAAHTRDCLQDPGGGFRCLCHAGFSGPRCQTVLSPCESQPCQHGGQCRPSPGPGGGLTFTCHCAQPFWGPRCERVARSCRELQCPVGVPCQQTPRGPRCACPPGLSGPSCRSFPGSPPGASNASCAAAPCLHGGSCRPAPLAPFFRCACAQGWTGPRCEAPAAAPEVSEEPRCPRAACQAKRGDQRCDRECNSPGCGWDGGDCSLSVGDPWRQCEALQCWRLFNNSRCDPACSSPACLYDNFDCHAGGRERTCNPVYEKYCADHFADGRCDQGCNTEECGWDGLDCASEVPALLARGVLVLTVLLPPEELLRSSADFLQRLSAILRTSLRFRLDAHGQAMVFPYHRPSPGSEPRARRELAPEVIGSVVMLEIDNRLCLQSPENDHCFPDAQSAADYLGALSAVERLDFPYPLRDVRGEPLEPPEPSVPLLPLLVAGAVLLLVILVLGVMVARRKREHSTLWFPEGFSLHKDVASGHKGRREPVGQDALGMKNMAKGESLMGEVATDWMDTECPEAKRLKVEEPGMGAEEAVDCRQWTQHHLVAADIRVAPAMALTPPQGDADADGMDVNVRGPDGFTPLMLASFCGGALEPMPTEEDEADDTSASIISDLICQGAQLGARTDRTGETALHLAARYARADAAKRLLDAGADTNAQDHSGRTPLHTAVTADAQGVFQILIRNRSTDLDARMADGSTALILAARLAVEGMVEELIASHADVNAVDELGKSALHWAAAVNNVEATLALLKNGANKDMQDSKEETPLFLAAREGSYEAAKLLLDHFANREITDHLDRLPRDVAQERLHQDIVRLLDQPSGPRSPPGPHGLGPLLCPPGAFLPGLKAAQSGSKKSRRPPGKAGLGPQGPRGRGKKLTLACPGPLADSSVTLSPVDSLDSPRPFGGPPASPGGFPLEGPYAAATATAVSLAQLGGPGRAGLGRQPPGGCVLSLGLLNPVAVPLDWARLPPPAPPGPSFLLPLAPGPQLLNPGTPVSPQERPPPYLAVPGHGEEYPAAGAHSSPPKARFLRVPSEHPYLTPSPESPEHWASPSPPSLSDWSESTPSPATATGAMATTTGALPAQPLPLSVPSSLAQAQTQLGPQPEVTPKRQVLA
Sequence of Torsin-1A-interacting protein 2 (Homo sapiens) (Q8NFQ8 whole entry, looked up): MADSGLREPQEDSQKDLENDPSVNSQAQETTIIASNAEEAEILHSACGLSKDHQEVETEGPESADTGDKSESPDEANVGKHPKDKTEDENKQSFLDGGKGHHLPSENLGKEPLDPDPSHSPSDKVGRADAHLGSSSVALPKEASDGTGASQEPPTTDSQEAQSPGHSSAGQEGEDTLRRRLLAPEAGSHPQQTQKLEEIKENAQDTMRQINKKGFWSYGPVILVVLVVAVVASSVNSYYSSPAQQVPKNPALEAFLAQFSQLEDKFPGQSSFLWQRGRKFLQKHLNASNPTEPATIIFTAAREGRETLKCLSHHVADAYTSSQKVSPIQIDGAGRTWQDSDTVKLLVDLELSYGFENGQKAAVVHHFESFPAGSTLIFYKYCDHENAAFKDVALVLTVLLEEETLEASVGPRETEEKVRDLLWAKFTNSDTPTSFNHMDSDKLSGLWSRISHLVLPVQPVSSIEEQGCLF
Sequence of Epidermal growth factor receptor (Homo sapiens) (P00533 whole entry, looked up): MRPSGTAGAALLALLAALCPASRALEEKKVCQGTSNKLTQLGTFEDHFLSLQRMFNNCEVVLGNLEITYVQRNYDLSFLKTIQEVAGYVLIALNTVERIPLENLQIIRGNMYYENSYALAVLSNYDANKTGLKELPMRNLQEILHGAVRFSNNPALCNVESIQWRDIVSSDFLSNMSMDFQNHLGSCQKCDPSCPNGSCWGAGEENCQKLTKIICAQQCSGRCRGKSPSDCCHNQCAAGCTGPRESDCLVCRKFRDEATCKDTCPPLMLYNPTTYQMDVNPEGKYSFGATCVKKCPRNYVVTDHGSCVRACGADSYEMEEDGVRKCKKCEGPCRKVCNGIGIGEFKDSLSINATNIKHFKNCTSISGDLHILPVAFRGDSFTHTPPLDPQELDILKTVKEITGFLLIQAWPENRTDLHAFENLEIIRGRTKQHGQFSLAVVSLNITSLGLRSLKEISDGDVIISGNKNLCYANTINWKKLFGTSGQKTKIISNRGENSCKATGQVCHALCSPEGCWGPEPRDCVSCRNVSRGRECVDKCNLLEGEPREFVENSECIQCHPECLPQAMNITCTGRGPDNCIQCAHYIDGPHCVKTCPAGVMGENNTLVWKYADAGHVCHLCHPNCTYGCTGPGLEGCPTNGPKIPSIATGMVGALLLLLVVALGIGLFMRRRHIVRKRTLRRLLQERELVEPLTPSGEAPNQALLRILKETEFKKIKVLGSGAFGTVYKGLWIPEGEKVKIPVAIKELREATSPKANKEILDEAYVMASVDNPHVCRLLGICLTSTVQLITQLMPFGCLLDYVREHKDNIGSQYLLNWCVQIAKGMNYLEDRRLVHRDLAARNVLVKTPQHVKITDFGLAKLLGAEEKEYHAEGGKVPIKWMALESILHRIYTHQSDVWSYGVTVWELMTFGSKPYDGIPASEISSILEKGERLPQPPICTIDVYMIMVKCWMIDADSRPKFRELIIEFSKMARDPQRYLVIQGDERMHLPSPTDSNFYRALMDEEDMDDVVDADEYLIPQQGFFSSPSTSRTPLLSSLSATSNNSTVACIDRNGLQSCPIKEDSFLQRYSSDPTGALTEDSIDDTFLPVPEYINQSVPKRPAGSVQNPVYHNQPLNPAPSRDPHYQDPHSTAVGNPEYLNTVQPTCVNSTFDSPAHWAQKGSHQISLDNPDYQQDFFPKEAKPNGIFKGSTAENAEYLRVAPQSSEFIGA
Sequence of Fibroblast growth factor 10 (Homo sapiens) (O15520 whole entry, looked up): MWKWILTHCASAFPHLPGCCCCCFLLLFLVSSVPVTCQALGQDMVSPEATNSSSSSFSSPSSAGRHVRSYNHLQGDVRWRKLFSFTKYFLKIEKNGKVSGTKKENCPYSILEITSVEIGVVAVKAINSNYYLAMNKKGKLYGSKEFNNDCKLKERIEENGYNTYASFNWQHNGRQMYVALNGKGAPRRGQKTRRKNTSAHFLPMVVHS
Sequence of Dickkopf-related protein 1 (Homo sapiens) (O94907 whole entry, looked up): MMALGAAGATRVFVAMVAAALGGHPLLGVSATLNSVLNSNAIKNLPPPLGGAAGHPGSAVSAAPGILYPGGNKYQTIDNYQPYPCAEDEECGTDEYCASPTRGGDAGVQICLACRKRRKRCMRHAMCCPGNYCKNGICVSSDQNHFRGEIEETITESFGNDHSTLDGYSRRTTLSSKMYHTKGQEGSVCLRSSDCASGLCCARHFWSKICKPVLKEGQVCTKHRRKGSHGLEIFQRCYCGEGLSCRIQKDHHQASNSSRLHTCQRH

With `CC(C)(C)N1CC=CC23O[C@@H]4C=CCOC(=O)[C@@H]4[C@H]2C(=O)N(CCCCCCO)[C@@H]3C1=O` (stereo not given in full), the composite z-score in [1] is -0.911; in [5] it was 1.39; in [7], -0.101; in [8], -1.27; in [9] it was -0.729; in experiment [10] it was -0.163. The composite z-score is 1.09 in experiment [11]; -0.102 in experiment [12]; 0.65 in experiment [13]; -1.59 in [15]; -0.708 in experiment [16]; -1.04 in experiment [17]. For the same compound, the composite z-score in experiment [18] is -1.34; in experiment [19] it was -1.34; in experiment [20] it was 0.294. Further, the z-score is -1.54 (inactive) in [2]; -1.27 (inactive) in experiment [3]; -0.369 (inactive) in experiment [4]; -0.351 (inactive) in experiment [6]; 0.804 (inactive) in experiment [14].

Turning to `COCCOC(=O)N1C(=O)[C@@]2(c3cc(C#CC4=CCCCC4)ccc31)[C@H](c1ccc(OCCO)cc1)N1[C@H](c3ccccc3)[C@H](c3ccccc3)OC(=O)[C@H]1[C@@H]2C(=O)NC[C@H](O)c1ccccc1`, the composite z-score is 1.54 in [1]; 2.6 in experiment [5]; 0.789 in [7]; 1.11 in experiment [8]; 1.07 in [9]; 0.108 in [10]. The composite z-score amounted to 1.44 in [11]; 0.677 in experiment [12]; 0.696 in [13]; 1.35 in [15]; 1.31 in experiment [16]; 0.933 in experiment [17]. In addition, the composite z-score in [18] came out at 1.49; in experiment [19] it was 1.32; in [20], 1.29. Moreover, the z-score in experiment [2] was 2.04 (inactive); in experiment [3] it was 0.798 (inactive); in experiment [4] it was 5.7 (inactive); in experiment [6] it was 0.546 (inactive); in experiment [14] it was -0.228 (inactive).

Consider `[N-]=[N+]=NCc1ccccc1C[C@@]1(C(=O)N2CCCCC2)N=C(c2ccc(OCCCO)cc2)O[C@@H]1c1ccccc1`, for which the composite z-score was 0.424 in [1]; 2.2 in experiment [5]; -0.0261 in experiment [7]; -0.578 in experiment [8]; -0.426 in [9]; 0.159 in [10]. Further, the composite z-score was 0.884 in [11]; 0.542 in [12]; 0.751 in [13]; 0.384 in [15]; 0.0635 in [16]; -0.451 in experiment [17]. Further, the values for the composite z-score in [18], in [19] and in [20] were -0.281, -0.849 and 1.05, respectively. For the same compound, the z-score in experiment [2] was 0.591 (inactive); in experiment [3], 1.08 (inactive); in [4], 32.6 (active); in experiment [6], 0.685 (inactive); in experiment [14], -0.422 (inactive).

With `C=C[C@@H](OC)[C@H](OC(=O)Nc1ccc(SC)cc1)c1ccc(O)c(F)c1`, the composite z-score in experiment [1] is 1.56; in experiment [5], 2.58; in [7], -0.0654; in experiment [8] it was 0.808; in [9] it was 0.185; in experiment [10] it was -0.126. The composite z-score was 1.2 in experiment [11]; -0.0849 in [12]; 0.293 in experiment [13]; 0.588 in experiment [15]; 0.288 in experiment [16]; -0.198 in experiment [17]. The composite z-score in [18] came to 0.213; in experiment [19], 0.19; in experiment [20], 0.312. For the same compound, the z-score was 1.05 (inactive) in [2]; 0.123 (inactive) in experiment [3]; 1.65 (inactive) in experiment [4]; 0.374 (inactive) in experiment [6]; -1.17 (inactive) in [14].

Take `Cc1ccc(S[C@]2(C(=O)NCC(F)(F)F)CC(=O)N(Cc3ccccc3)[C@@H]2c2ccc(CO)cc2I)cc1`: the composite z-score in [1] was 0.29; in experiment [5], 1.62; in experiment [7], 0.496; in [8] it was -0.315; in experiment [9], 0.233; in [10], -0.118. For the same compound, the composite z-score in experiment [11] is 1.37; in [12] it was 0.307; in experiment [13], 0.264; in [15] it was -0.376; in [16], -0.342; in experiment [17], -0.592. Also, the figures for the composite z-score in experiment [18], in experiment [19] and in experiment [20] were -0.507, -0.813 and 0.548, respectively. Besides, the z-score in [2] was -3.01 (inactive); in [3] it was -2.23 (inactive); in [4], 0.854 (inactive); in [6], -0.161 (inactive); in experiment [14], -0.432 (inactive).
